Laboratory results taken from PubChem BioAssay.
Unmarked numbers belong to inactive results. For some assays here: Results with a measured potency or affinity are listed apart. Calls of active or inactive are those of the source. Unless noted, the rule behind the calls is not given here.

How the values were obtained:
[1] = antimalarial activity against Dd2 strain (AID 2302;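 active = growth inhibition above 50% at the single 2 µM test dose, taken to imply half-maximal potency below 2 µM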;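 note: 0% = DMSO untreated growth and 100% = chloroquine plus artemisinin killed control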); conditions: P. falciparum Dd2 in RBCs, LDH growth readout, 72 h; at 2 µM; stronger effect = higher value
[2] = human hepatoma cell viability loss – ATP luminescence, cytotoxicity control for P. falciparum antimalarial project, primary screen (AID 2303;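 active = inhibition above 50%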;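 note: 0% = DMSO wells and 100% = digitonin-killed cells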); conditions: HepG2 viability, 24-48 h, at 10 µM, stronger effect = higher value
[3] = target: L-lactate dehydrogenase (Plasmodium falciparum (isolate CDC / Honduras)) (UniProt Q27743); assay: PfLDH activity inhibition – cell lysate, 3D7 strain, counter-screen for P. falciparum growth inhibition project (AID 2304);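 note: 0% = vehicle and 100% = reference inhibitor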; conditions: P. falciparum 3D7 crude extract, LDH APAD/NBT absorbance; at 2 µM; stronger effect = higher value
Chain of L-lactate dehydrogenase (Plasmodium falciparum (isolate CDC / Honduras)) (Q27743 whole entry, looked up): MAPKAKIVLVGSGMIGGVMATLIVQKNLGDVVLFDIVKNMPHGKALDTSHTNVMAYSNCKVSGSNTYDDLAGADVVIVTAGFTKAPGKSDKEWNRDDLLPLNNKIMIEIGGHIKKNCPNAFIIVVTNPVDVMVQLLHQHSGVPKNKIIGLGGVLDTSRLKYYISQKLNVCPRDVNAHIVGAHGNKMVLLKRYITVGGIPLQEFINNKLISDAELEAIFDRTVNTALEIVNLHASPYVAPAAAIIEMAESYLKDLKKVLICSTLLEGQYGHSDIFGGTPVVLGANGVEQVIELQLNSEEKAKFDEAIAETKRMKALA

[4] = inhibition of 3D7 malaria parasite growth – strain 3D7 (AID 2306);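 note: 0% = DMSO wells and 100% = chloroquine plus artemisinin control wells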; conditions: P. falciparum 3D7 erythrocytic growth, LDH absorbance, 72 h; at 2 µM; stronger effect = higher value
[5] = target: Calcium-dependent protein kinase 1 (Plasmodium falciparum (isolate 3D7)) (UniProt P62344); assay: PfCDPK1 kinase inhibitors, biochemical, TCAMS library (AID 1159585; cut-off not given, nearly all actives have IC50 up to about 0.98 µM;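 note: inhibitors leave more ATP so luminescence rises with inhibition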); conditions: recombinant PfCDPK1, Kinase-Glo ATP depletion luminescence
Chain of Calcium-dependent protein kinase 1 (Plasmodium falciparum (isolate 3D7)) (P62344 whole entry, looked up): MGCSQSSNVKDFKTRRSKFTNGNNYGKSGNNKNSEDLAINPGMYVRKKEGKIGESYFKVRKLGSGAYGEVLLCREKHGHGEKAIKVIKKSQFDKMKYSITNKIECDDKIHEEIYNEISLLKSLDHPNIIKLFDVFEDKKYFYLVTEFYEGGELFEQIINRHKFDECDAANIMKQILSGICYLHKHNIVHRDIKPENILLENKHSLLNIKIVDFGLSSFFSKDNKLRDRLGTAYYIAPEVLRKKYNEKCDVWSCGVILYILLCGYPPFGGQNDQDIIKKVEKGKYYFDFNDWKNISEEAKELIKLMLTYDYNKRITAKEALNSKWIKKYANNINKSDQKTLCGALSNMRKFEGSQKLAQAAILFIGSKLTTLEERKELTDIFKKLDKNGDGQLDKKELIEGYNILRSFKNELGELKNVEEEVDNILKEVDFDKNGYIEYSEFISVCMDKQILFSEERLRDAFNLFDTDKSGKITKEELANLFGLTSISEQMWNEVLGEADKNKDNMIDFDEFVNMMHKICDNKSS

[6] = target: Plasmodium falciparum protein kinase 6 (PK6, PF3D7_1337100) (UniProt Q8IDW1); assay: PfPK6 kinase inhibitors, biochemical, TCAMS library (AID 1159586); conditions: recombinant PfPK6, Kinase-Glo ATP depletion luminescence
Chain of Plasmodium falciparum protein kinase 6 (PK6, PF3D7_1337100) (Q8IDW1 1-305): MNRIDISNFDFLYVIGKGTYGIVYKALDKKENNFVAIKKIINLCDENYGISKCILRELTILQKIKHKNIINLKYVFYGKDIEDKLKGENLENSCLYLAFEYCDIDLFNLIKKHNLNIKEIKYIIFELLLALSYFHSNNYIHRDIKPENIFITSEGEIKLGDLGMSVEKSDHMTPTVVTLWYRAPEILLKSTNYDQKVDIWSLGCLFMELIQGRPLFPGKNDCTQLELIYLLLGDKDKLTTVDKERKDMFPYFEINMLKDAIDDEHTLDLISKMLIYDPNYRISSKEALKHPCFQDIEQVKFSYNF

[7] = target: Protein kinase 7 (PK7), Plasmodium falciparum 3D7 (PF3D7_0213400) (UniProt Q7YTF7); assay: inhibition of Plasmodium PK7 catalytic activity – biochemical, TCAMS antimalarial set, Kinase-Glo luminescence (AID 1159587); conditions: recombinant PfPK7, Kinase-Glo ATP depletion luminescence
Chain of Protein kinase 7 (PK7), Plasmodium falciparum 3D7 (PF3D7_0213400) (Q7YTF7 1-343): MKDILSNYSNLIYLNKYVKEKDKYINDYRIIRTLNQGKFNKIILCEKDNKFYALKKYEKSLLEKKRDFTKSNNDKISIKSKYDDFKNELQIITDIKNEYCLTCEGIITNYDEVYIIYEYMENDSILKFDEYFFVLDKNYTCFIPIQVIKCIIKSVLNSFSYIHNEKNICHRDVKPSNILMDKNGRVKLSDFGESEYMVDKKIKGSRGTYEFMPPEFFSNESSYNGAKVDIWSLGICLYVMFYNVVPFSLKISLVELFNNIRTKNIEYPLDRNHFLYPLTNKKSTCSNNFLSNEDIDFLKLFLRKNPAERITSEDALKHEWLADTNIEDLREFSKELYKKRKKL

[8] = target: Calcium-dependent protein kinase 4 (Plasmodium falciparum (isolate 3D7)) (UniProt Q8IBS5); assay: PfCDPK4 kinase inhibitors, biochemical, TCAMS library (AID 1159588; cut-off not given, nearly all actives have IC50 up to about 0.91 µM); conditions: recombinant PfCDPK4, Kinase-Glo ATP depletion luminescence
Chain of Calcium-dependent protein kinase 4 (Plasmodium falciparum (isolate 3D7)) (Q8IBS5 whole entry, looked up): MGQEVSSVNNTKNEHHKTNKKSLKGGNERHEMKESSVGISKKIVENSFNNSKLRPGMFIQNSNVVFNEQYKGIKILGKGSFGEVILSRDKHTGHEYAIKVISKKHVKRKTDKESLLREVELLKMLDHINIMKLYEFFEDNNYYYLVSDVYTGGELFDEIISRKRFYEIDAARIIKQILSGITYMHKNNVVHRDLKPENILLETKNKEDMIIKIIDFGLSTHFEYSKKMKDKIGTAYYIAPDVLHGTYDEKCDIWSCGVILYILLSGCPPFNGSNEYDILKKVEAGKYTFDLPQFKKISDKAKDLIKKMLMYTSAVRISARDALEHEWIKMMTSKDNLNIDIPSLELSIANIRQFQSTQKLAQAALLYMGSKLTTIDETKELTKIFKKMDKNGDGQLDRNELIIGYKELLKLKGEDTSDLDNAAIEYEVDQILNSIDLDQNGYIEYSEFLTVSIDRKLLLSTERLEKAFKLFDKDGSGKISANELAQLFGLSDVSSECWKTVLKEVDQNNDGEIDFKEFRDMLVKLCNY

SMILES | growth inhibition [1] | inhibition [2] | inhibition [3] | growth inhibition [4] | outcome [5] | outcome [6] | outcome [7] | outcome [8]
O=C(c1cc2nc3c(c(C(F)(F)F)n2n1)CCc1ccccc1-3)N1CCN2CCCC2C1 (stereo not given) | 3% | -8% | 0% | 94% (active) | inactive | inactive | inactive | inactive
OC(CNCCc1ccccc1)Cn1c2ccc(Cl)cc2c2cc(Cl)ccc21 (stereo not given) | 96% (active) | 53% (active) | 8% | 98% (active) | inactive | inactive | inactive | inactive
Cc1cc(C(=O)NCc2ccc(-c3c(C)noc3C)cc2)n(-c2ccc(Cl)cc2)n1 | 98% (active) | -1% | 3% | 100% (active) | inactive | inactive | inactive | inactive
CCOC(=O)CCCCCNC[C@H](O)c1ccccc1 | 0% | 2% | 5% | 98% (active) | inactive | inactive | inactive | inactive
Cn1cnc(CCNC(=O)c2ccc(-c3cccc(-c4nc5ccc(C(F)(F)F)cc5[nH]4)c3)cc2)c1 | 93% (active) | 25% | 3% | 101% (active) | inactive | inactive | inactive | inactive
Cc1ccc(NC(=O)c2ccc(CN3CCCN(Cc4cccc(Cl)c4)CC3)cc2)cc1C | 18% | 41% | 2% | 84% (active) | inactive | inactive | inactive | inactive
O=C(Cc1cnc[nH]1)Nc1cccc(-c2ccc(-c3nc4ccc(F)cc4[nH]3)cc2)c1 | 84% (active) | 4% | -7% | 100% (active) | inactive | inactive | inactive | inactive
Cc1nc(N)nc(N)c1-c1cccc(Cl)c1 | -1% | 60% (active) | 2% | 88% (active) | inactive | inactive | inactive | inactive
COc1ccc2c(c1)CC(CNC[C@H](O)c1cccc(Cl)c1)CC2 (stereo not given in full) | 73% (active) | 1% | 7% | 94% (active) | inactive | inactive | inactive | inactive
Cn1nc(C(F)(F)F)cc1-c1ccc(C(=O)Nc2ccc3c(c2)CNCC3(C)C)s1 | 36% | 10% | -1% | 88% (active) | inactive | inactive | inactive | inactive
CCCCCN1CCC(NS(=O)(=O)c2cccc(C(=O)Nc3cccc(C(F)(F)F)c3)c2)C1 (stereo not given) | 17% | 25% | -5% | 86% (active) | inactive | inactive | inactive | inactive
Clc1ccc(CNc2nc(NCCc3cnc[nH]3)nc(N3CCCC4CCCCC43)n2)cc1 (stereo not given) | 100% (active) | 10% | 4% | 101% (active) | inactive | inactive | inactive | inactive
CSc1ccc2ccccc2c1CNCCCCCCNCc1c(SC)ccc2ccccc12 | 74% (active) | 83% (active) | 3% | 99% (active) | inactive | inactive | inactive | inactive
COc1cc(C2CCCCC2)c(OC)cc1CC1c2cc(O)c(Cl)cc2CCN1C (stereo not given) | 100% (active) | 12% | 4% | 100% (active) | inactive | inactive | inactive | inactive
Nc1cccc(CNCc2cccc(-c3csc(-c4nc5ccccc5[nH]4)c3)c2)c1 | 63% (active) | 13% | 4% | 102% (active) | inactive | inactive | inactive | inactive
c1ccc(CCNCc2ccc(-c3cccc(CNc4ccc5ncccc5c4)c3)cc2)cc1 | 17% | 30% | 3% | 91% (active) | inactive | inactive | inactive | inactive
CN(c1ccccc1C(=O)Nc1cc(Cl)ccc1Oc1ccccc1)S(=O)(=O)c1ccccc1 | 42% | 47% | 7% | 99% (active) | inactive | inactive | inactive | inactive
CCCc1cc(OC)c(CC2c3cc(O)c(C)cc3CCN2C)cc1OC (stereo not given) | 89% (active) | 32% | -2% | 99% (active) | inactive | inactive | inactive | inactive
O=C(Nc1ccc(Oc2ccccc2)cc1)N1CCC(CCN2CCC(c3c[nH]c4ccccc34)CC2)CC1 | 36% | 42% | 7% | 100% (active) | inactive | inactive | inactive | inactive
COc1ccc(Br)cc1C1[C@@H]2C(=O)N(c3ccc(Br)cc3)C(=O)[C@@H]2C2(C(=O)O)CC(OCc3ccccc3)CN12 (stereo not given in full) | 99% (active) | 16% | -2% | 104% (active) | inactive | inactive | inactive | inactive

SMILES | growth inhibition [1] | inhibition [2] | inhibition [3] | growth inhibition [4] | outcome [5] | outcome [6] | outcome [7] | outcome [8]
CN(C)c1ccc(OCCCCCCOc2ccccc2)cc1 | 68% (active) | -7% | -5% | 85% (active) | inactive | inactive | inactive | inactive
CC(C)(C)C(=O)Oc1ccc(CC2NCCc3cc(OC(=O)C(C)(C)C)c(OC(=O)C(C)(C)C)cc32)cc1OC(=O)C(C)(C)C (stereo not given) | 96% (active) | 3% | 5% | 97% (active) | inactive | inactive | inactive | inactive
CN(c1ccc(NC(=O)c2cccc(F)c2)cc1)C1CCCN(Cc2cccc(O)c2)C1 (stereo not given) | 2% | 13% | -3% | 85% (active) | inactive | inactive | inactive | inactive
COc1cccc(CNC(=O)[C@H]2CNCCN2C(=O)CCCc2ccccc2)c1 | 95% (active) | 56% (active) | 2% | 91% (active) | inactive | inactive | inactive | inactive
O=C(C=Cc1ccc(Cl)c(Cl)c1)NCCCCCN1CCCC(CCCNS(=O)(=O)c2ccc(Br)cc2)C1 (stereo not given) | 5% | 43% | -2% | 88% (active) | inactive | inactive | inactive | inactive
O[C@H]1[C@H](OCc2ccc(-c3ccccc3)cc2)CC[C@@H]1N1CCCCC1 | 101% (active) | 9% | 9% | 96% (active) | inactive | inactive | inactive | inactive
CC(=O)Nc1cccc(C(=O)Nc2nc3ccc(-c4cc(=O)[nH]c(Nc5ccccc5Cl)n4)cc3[nH]2)c1 | 62% (active) | -2% | 6% | 99% (active) | inactive | inactive | inactive | inactive
Cc1nn(CC(C)C)c2sc(C(=O)N3CCN(S(=O)(=O)c4ccc(C#N)cc4)CC3)cc12 | 99% (active) | 14% | -2% | 99% (active) | inactive | inactive | inactive | inactive
NC(N)=NC(=O)Nc1cc(F)c(Cl)c(Br)c1 | 50% (active) | -3% | 1% | 101% (active) | inactive | inactive | inactive | inactive
Cc1cnc2ccc(NS(=O)(=O)c3ccc4c(Cl)cccc4c3)cc2c1N1CCNCC1 | 3% | 24% | 1% | 101% (active) | inactive | inactive | inactive | inactive
CC(C)CNCc1ccc(-c2ccccc2CN(C(=O)NCCc2ccccc2)C2CCN(Cc3ccccc3)CC2)cc1 | 94% (active) | 89% (active) | 2% | 98% (active) | inactive | inactive | inactive | inactive
CCOc1cc(C(=O)N[C@@H](Cc2ccccc2)[C@H](O)CNCc2cc(OC)cc(OC)c2)cc(N2CCCCS2(=O)=O)c1 | 98% (active) | -2% | 5% | 100% (active) | inactive | inactive | inactive | inactive
COc1ccc(Cn2c(Nc3cccc(C(F)(F)F)c3)nc3cc(C(=O)NCCN4CCCC4)ccc32)cc1Cl | 54% (active) | 11% | 2% | 97% (active) | inactive | inactive | inactive | inactive
Nc1cccc(CNCc2cccc(-c3cccc(-c4nc5ccc(F)cc5[nH]4)c3)c2)c1 | 82% (active) | 5% | -4% | 102% (active) | inactive | inactive | inactive | inactive
COCCNCc1cccc(-c2cc3nccc(Nc4ccc(Oc5ccccc5)cc4)c3cc2Cl)c1 | 99% (active) | -8% | 1% | 99% (active) | inactive | inactive | inactive | inactive
Fc1ccc(Nc2ccnc3cc(-c4ccc(CNCCN5CCOCC5)o4)ccc23)c(Cl)c1 | 99% (active) | 34% | -1% | 100% (active) | inactive | inactive | inactive | inactive
COc1cccc(CNC(=O)c2ccnc(-c3ccc(CNCCOc4ccccc4)cc3)c2)c1 | 10% | 23% | -4% | 83% (active) | inactive | inactive | inactive | inactive
COc1ccc2c(c1)[nH]c1c(/C=C/c3ccc([N+](=O)[O-])cc3)nccc12 | 63% (active) | 4% | 3% | 100% (active) | inactive | inactive | inactive | inactive
CCOC(=O)c1cc2c(CCN3C(=O)c4ccccc4C3=O)cn(C)c2cc1-c1ccncc1 | 90% (active) | 99% (active) | 2% | 101% (active) | inactive | inactive | inactive | inactive
CC(=O)Nc1cccc(CN(Cc2ccc(-c3ccc(CNCc4cccnc4)cn3)cc2)C(=O)Cc2cccnc2)c1 | 65% (active) | -3% | -10% | 97% (active) | inactive | inactive | inactive | inactive
